Assay results from the supplement of paper PMC9334596.
Where “and” joins values, the source holds several entries; their conditions need not be identical. Identical values can stand only once. Over roughly 5,300 compounds, “PER2::LUC luminescence relative to vehicle control” has its median near 0.96; the highest 2% begin near 1.3. For the sample, the highest values were picked, then their nearest neighbours and some compounds at random.

System: mPer2Luc MEF
Assay: PER2::LUC luminescence relative to vehicle control (fold of vehicle); higher = higher PER2::LUC reporter signal
Settings: 10 µM
How it was run: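 Mouse embryonic fibroblasts carrying the mPer2Luc reporter were seeded at ~3000 cells per well in 384-well plates, 48 h before compounds from commercial libraries were added at 10 μM. Cells were grown in DMEM with 10% FBS at 37 °C and 5% CO2. Luminescence was read with the ONE-Glo luciferase assay system 24 h and 30 h after treatment, followed by an alamarBlue viability assay. The value is PER2::LUC luminescence as fold of vehicle control.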

SMILES	PER2::LUC luminescence (time after treatment 24 h)	PER2::LUC luminescence (time after treatment 30 h)
CC(C)Cc1ccc(C(C)C(=O)O)cc1 (racemic)	1.12	0.938
O=C1CCC(c2ccccc2)(C2CCN(Cc3ccccc3)CC2)C(=O)N1 (stereo unspecified)	0.825	0.82
CC(=O)NN(Cc1ccc(N)cc1)c1ncnc2c1ncn2[C@@H]1O[C@H](CO)[C@@H](O)[C@H]1O	1.03	0.913
C=C1C[C@@]23CC[C@H]4[C@@](C)(CCC[C@@]4(C)C(=O)O)[C@@H]2CC[C@]1(O)C3	0.886	1.12
O=C(O)c1ccccc1C(=O)Nc1ccc(S(=O)(=O)Nc2nccs2)cc1	0.993	0.892
O=C(O)c1cc(=O)c2cc(Cl)ccc2[nH]1	0.977	0.883
O=c1cc(-c2ccccc2)oc2cc(O)c(O)cc12	1.41	1.47
Cc1cccc(C#Cc2ccccc2)n1	1.56 and 1.59 and 1.5	1.16 and 1.75 and 1.47
O=C(O)c1cc(=O)c2c(Cl)cc(Cl)cc2[nH]1	1.04	1
COC(=O)C(O)CCn1cnc2c(N)ncnc21 (stereo unspecified)	0.95	0.999
COc1ccc(/C=C/c2ccccc2F)cc1	1.2	1.26
O=C(CS(=O)(=O)Cc1ccccc1)N1CCOCC1	0.841	0.781
NC(=O)c1cccc(N)c1	1.1	1.01
Cc1cnc(-c2cnc(NCCNc3ccc(C#N)cn3)nc2-c2ccc(Cl)cc2Cl)[nH]1	1.56	1.06
NC(=NC12CC3CC(CC(C3)C1)C2)Nc1ccc(I)cc1	1.06	0.918
COc1c(O)c2c(=O)cc(OC)c3c4c(OC)cc(=O)c5c(O)c(OC)c6c(c(c1CC(C)=C6C(C)=O)c23)c54	0.779	0.948
CN1c2ccccc2C(=O)N2CCc3c([nH]c4ccccc34)C21 (stereo in doubt)	0.589	0.628
CC1(C)S[C@@H]2[C@H](NC(=O)[C@H](N)c3ccccc3)C(=O)N2[C@H]1C(=O)O	1.04 and 0.885	0.911 and 0.808
CCC[C@@H]1C[C@@H](C(=O)N[C@@H]([C@H]2O[C@H](SC)[C@H](O)[C@@H](O)[C@H]2O)[C@H](C)Cl)N(C)C1	1.08	1.93
CN1CCCN=C1/C=C/c1cccs1	1.2 and 1.03	0.92 and 1.16
O=C(O)[C@@H]1C[C@H](CP(=O)(O)O)CCN1	1.03	0.992
O=[N+]([O-])c1cc(C(F)(F)F)cc([N+](=O)[O-])c1NNC(=S)Nc1ccc(F)cc1	0.67	0.671

SMILES	PER2::LUC luminescence (time after treatment 24 h)	PER2::LUC luminescence (time after treatment 30 h)
CC(C)(C)c1ccc(-c2nc3ccccc3[nH]2)cc1	0.03	0.034
CC(=O)O[C@@H]1C[C@@]23C[C@@]24CC[C@H](O[C@@H]2OC[C@@H](O)[C@H](O)[C@H]2O)C(C)(C)[C@@H]4CC[C@H]3[C@]2(C)C[C@@H]3O[C@]4(C[C@@H](C)[C@@H]3[C@@]12C)O[C@H](O)[C@@]1(C)O[C@@H]41	0.888	0.982
CCOc1cccc(C(=O)c2ccc(O)c(O)c2O)c1	1.23	1.37
O=c1cc(-c2ccc(O)cc2)oc2cc(O[C@@H]3O[C@H](CO)[C@@H](O)[C@H](O)[C@H]3O)cc(O)c12	1.22	1.43
CCCC(C(=O)O)c1c(C)nc2ccc(Cl)cc2c1-c1ccccc1 (stereo unspecified)	1.02	0.957
O=C1/C(=C/c2cccs2)CCC/C1=C\c1cccs1	1.5	1.67
COc1ccc(-c2coc3cc(O)cc(O)c3c2=O)cc1	1.83	1.97
CCCCCCCCCCCCCCCC(=O)OC/C=C(C)/C=C/C=C(C)/C=C/C1=C(C)CCCC1(C)C	0.929 and 0.69	0.976 and 0.869
NC(=O)c1ncn(C2OC(COP(=O)(O)O)C(O)C2O)c1N (stereo unspecified)	1.36	1.3
OCC12COC(c3ccc(F)cc3)N1C(c1ccc(F)cc1)OC2 (stereo unspecified)	1.07	1.03
C=CCCCCCCCCCCCC(O)CC(O)COC(C)=O (stereo unspecified)	0.894	0.95
Cc1nc(C(=O)N2CCC[C@H]2Cc2nnc(-c3ccccc3)o2)c(-c2ccccc2F)s1	1.06	0.881
CO/N=C(\C(=O)N[C@@H]1C(=O)N2C(C(=O)[O-])=C(C[n+]3ccc(N)n3CCO)CS[C@H]12)c1csc(N)n1	1.12	1.1
NCC(O)COc1cccc2ccccc12 (stereo unspecified)	0.637	0.588
CC1(C)C2CCC1(C)C(O)C2 (stereo unspecified)	1.1	0.997
O=C(Nc1ccc(S(=O)(=O)Nc2ccccc2Cl)c(Cl)c1)c1ccccn1	0.992	1.06
CCN(CC)CCNC(=O)COc1ccc(OC)cc1	1.38	1.49
CCOc1ccc(C(=O)c2ccc(O)c(O)c2O)cc1	0.963	1.08
CC(Oc1ccc(Oc2cnc3ccc(Cl)cc3n2)cc1)C(=O)O (stereo unspecified)	1.14	1.05
O=C[C@H](O)[C@@H](O)[C@H](O)CO (racemic)	0.94	1.06
c1ccc2c(Cc3c[nH]c4ccccc34)c[nH]c2c1	0.956 and 0.816	1.02 and 0.84
